SW480 rerep: A quantitative high throughput screen for small molecules that induce DNA re-replication in SW480 colon adenocarcinoma cells; 340,000 tested, 1.8% active; Potency, µM (titrated, usually from 46.1 µM), for inactives: at the highest dose re-replication activation, hits mostly activators; SW480 DNA re-replication, Hoechst DNA content imaging, 48 h; AID 624297, 2012; also: potency is read from the fitted curve at half-maximal effect; % of control where 0% means no effect; nearly all actives have a fitted effect of over 55% in size
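SW480 cells exposed to compounds for 48 hr at 37 C, 5% CO2, then Hoechst-stained 40 min. Nuclear DNA content imaged by fluorescence scanning (405 nm excitation, 500-530 nm emission); re-replication scored as increased high-intensity nuclei.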
D3 ag: qHTS of D3 Dopamine Receptor Agonist: qHTS. 410,000 tested, 0.58% active. AID 652048, 2013. max activation, %. D(3) dopamine receptor (Homo sapiens), P35462. D3R DiscoveRx beta-arrestin cells, luminescence, 90 min; in the data active = max activation above about 30%; also: 0% is about no effect
Target sequence (P35462 whole entry, looked up): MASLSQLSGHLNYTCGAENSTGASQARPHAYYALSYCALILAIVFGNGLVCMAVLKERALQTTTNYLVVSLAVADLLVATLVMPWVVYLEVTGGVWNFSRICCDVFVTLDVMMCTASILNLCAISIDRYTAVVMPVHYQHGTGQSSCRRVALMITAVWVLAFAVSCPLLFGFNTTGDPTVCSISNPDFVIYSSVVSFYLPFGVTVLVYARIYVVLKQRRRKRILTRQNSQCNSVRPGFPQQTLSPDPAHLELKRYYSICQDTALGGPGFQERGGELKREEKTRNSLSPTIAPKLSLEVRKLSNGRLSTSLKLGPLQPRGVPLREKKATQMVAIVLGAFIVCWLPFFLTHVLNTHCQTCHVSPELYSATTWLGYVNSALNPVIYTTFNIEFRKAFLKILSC
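Agonist mode: compounds and dopamine controls were applied to plated cells for 90 min at 37 degrees C after an overnight attachment at 1500 cells/well. Luminescent read-out followed 30 - 60 minutes at room temperature with DiscoveRx detection reagent.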
KB-3-1 tox: qHTS assay for MDR1-selective chemotherapeutics: Primary screen using the parental adenocarcinoma cell KB-3-1; AID 1347075, 2019; Potency, µM (doses to about 46.1 µM), hits mostly cytotoxic; KB-3-1 viability, CellTiter-Glo ATP luminescence, 72 h; 400,000 tested, 1.4% active; also: potency is read from the fitted curve at half-maximal effect; % is scaled to controls: 0 for no effect and ±100 for the full control effect; nearly all actives have a fitted effect of over 60% in size
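Viability of parental KB-3-1 cells, measured by CellTiter-Glo luminescence, followed a 72 h incubation at 37 °C with pinned compounds in phenol-red-free DMEM containing 10% FBS.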
MCF10A rereplic: A quantitative high throughput screen for small molecules that induce DNA re-replication in MCF 10a normal breast cells; MCF 10A DNA re-replication, Hoechst nuclear intensity, 48 h; Potency, µM (titrated, usually from 46.1 µM), for inactives: at the top dose activity, positive = re-replication, usual class: activators; 350,000 tested, 2.9% active; AID 624296, 2012; also: potency is read from the fitted curve at half-maximal effect; % of control where 0% means no effect; nearly all actives have a fitted effect of over 50% in size
KB-V1 cytotox: qHTS assay for MDR1-selective chemotherapeutics: Primary screen using the drug-selected MDR subline cells KB-V1; KB-V1 MDR cells viability, CellTiter-Glo, 72 h; Potency, µM (doses to about 46.1 µM), most hits filed as cytotoxic; 400,000 tested, 3.4% active; AID 1347076, 2019; also: potency is read from the fitted curve at half-maximal effect; % is scaled to controls: 0 for no effect and ±100 for the full control effect; nearly all actives have a fitted effect of over 60% in size
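Cytotoxicity via CellTiter-Glo luminescence after 72 h compound exposure at 37 degrees C. Cells: drug-selected KB-V1 line, DMEM phenol-red free plus 10% FBS. Compounds tested at multiple concentrations; normalized data fitted to concentration-effect curves.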
DRD3 antagonist: qHTS of D3 Dopamine Receptor Antagonist: qHTS | max response, negative = inhibition, % | 360,000 tested, 2.5% active | D(3) dopamine receptor (Homo sapiens), P35462 | D3R cells, DiscoveRx beta-arrestin luminescence, antagonist mode; stronger effect = lower value; in the data active = max response below about -50%; inconclusive = no clear call, values can overlap the other calls; also: % is scaled to controls: 0 for no effect and ±100 for the full control effect
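Cells expressing the human receptor were seeded at 1500 cells/well, incubated overnight at 37 degrees C in 5% CO2, then exposed to library compounds with dopamine controls for 90 minutes at 37 degrees C before luminescent detection.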
Active calls of the source: *. Most compounds without a hit are left out; they make up all but 8.9% or so of the library. Unless noted, calls follow the shape of the dose curve; as a rule, active = well fitted curve in the direction sought with a large enough effect; inconclusive = small, poorly fitted or top-dose-only effect, or another doubt; inactive = no such curve, though single readings can be large; an effect the other way counts as inactive or inconclusive.

Results for CCOC(=O)C(C)(C)N(Cc1ccccc1C)S(=O)(=O)c1ccc(Cl)c([N+](=O)[O-])c1 ?
SW480 rerep: inconclusive; D3 ag: -3; KB-3-1 tox: inactive; MCF10A rereplic: 18µM*; KB-V1 cytotox: inactive; DRD3 antagonist: -50*

Results for CCC(c1nnnn1C(C)(C)C)N1CCN(C/C=C/c2ccccc2)CC1 (centres undefined) ?
D3 ag: -8; KB-3-1 tox: inactive; KB-V1 cytotox: inactive; DRD3 antagonist: -80*

Results for COC(=O)c1ccc(NC(=O)CC2C(=O)N(c3cccc(C)c3)C(=O)N2Cc2ccco2)cc1 (centres undefined) ?
D3 ag: 14

How did CCCCN(CC)C(=O)CSc1c2c(nc3ccc(Cl)cc13)CCCC2 do in these assays?
D3 ag: 0

Results for CC(C)Sc1nc2c(c(=O)[nH]c(=O)n2C)n1Cc1ccc(Cl)cc1 ?
SW480 rerep: -2%; D3 ag: 18; KB-3-1 tox: inactive; MCF10A rereplic: 5%; KB-V1 cytotox: inactive; DRD3 antagonist: -18

How did O=C(OCC(=O)N1CCN(C(=O)c2ccco2)CC1)c1cc(-c2ccco2)nc2ccccc12 do in these assays?
SW480 rerep: -6%; D3 ag: 20; KB-3-1 tox: inactive; MCF10A rereplic: 5%; KB-V1 cytotox: inconclusive; DRD3 antagonist: 14

How did COc1ccc(CNCc2c(C(=O)O)c(C)n(Cc3ccc(Cl)cc3)c2C)c(OC)c1 do in these assays?
D3 ag: -13; KB-3-1 tox: inactive; KB-V1 cytotox: inactive

What do the screens show for `CN(C)S(=O)(=O)c1ccc(NC(=O)Cn2nc(-c3ccc4c(c3)OCCO4)ccc2=O)cc1`?
SW480 rerep: 18µM*; D3 ag: 2; KB-3-1 tox: inconclusive; MCF10A rereplic: 70%; KB-V1 cytotox: inconclusive; DRD3 antagonist: 14

Results for Cc1c(C(=O)Nc2ccc(Br)cc2F)oc2ccc(S(=O)(=O)N3CCCCC3)cc12 ?
D3 ag: -9; KB-3-1 tox: inactive; KB-V1 cytotox: inactive

Results for Cc1ccc(NC(=O)c2ccc(Cn3cc(Br)cn3)o2)cc1 ?
SW480 rerep: 8%; D3 ag: -4; KB-3-1 tox: inactive; MCF10A rereplic: 9%; KB-V1 cytotox: inconclusive; DRD3 antagonist: 5

How did NC(=O)CC(NC(=O)Cc1cccc2ccccc12)c1ccc(NC2CC3CCC2C3)c([N+](=O)[O-])c1 (centres undefined) do in these assays?
SW480 rerep: 0%; D3 ag: -23; KB-3-1 tox: inactive; MCF10A rereplic: -50%; KB-V1 cytotox: inactive; DRD3 antagonist: -65*

How did CSCCC(NS(=O)(=O)c1ccccc1)C(=O)OCc1cc(=O)oc2cc(O)ccc12 (centres undefined) do in these assays?
SW480 rerep: -3%; D3 ag: -1; KB-3-1 tox: inactive; MCF10A rereplic: 3%; KB-V1 cytotox: inactive; DRD3 antagonist: -52*

How did Cc1ccc(S(=O)(=O)N2CCCCC2)cc1NCC(=O)Nc1ccc(Br)cc1F do in these assays?
D3 ag: 17; KB-3-1 tox: 3.3µM*; KB-V1 cytotox: inconclusive; DRD3 antagonist: 95

How did CCN(CC)C(=O)C1CCN(Cc2ccc(Br)cc2)CC1 do in these assays?
SW480 rerep: 13%; D3 ag: -8; KB-3-1 tox: inactive; MCF10A rereplic: 6%; KB-V1 cytotox: 18µM*; DRD3 antagonist: inconclusive

How did O=C(Nc1ccc(Cl)cc1Cl)[C@@H]1CC=C[C@@H]2CCN(Cc3ccccc3)C(=O)[C@@H]21 do in these assays?
KB-3-1 tox: inactive; KB-V1 cytotox: inconclusive

How did O=C(O)c1c(-c2ccccc2)oc2ccc(O)cc12 do in these assays?
SW480 rerep: -7%; D3 ag: -1; KB-3-1 tox: inactive; MCF10A rereplic: 0%; KB-V1 cytotox: inactive; DRD3 antagonist: 30

How did COc1ccccc1N1CCN(C(=O)c2cc3c(=O)oc4ccc(C)cc4c3s2)CC1 do in these assays?
D3 ag: -5; KB-3-1 tox: inactive; KB-V1 cytotox: inactive

How did CC(C)c1nn2c(=O)cc(COC(=O)c3ccco3)nc2s1 do in these assays?
D3 ag: 5; KB-3-1 tox: inactive; KB-V1 cytotox: inconclusive

What do the screens show for `O=C1C=CC(O)(c2cc(=O)c3c(O)cc(O)cc3o2)C=C1`?
SW480 rerep: 4.1µM*; D3 ag: -32; KB-3-1 tox: inconclusive; MCF10A rereplic: 1.5µM*; KB-V1 cytotox: 5.8µM*; DRD3 antagonist: -80*

Results for Cc1cccn2c(=O)c3cc(C#N)c(=NC(=O)c4cccs4)n(CC(C)C)c3nc12 ?
SW480 rerep: inconclusive; D3 ag: 2; KB-3-1 tox: inactive; MCF10A rereplic: inconclusive; KB-V1 cytotox: inactive; DRD3 antagonist: 2

What do the screens show for `O=C(O)c1ccc(Cl)c(NC(=S)NC(=O)c2cccc(COc3ccccc3)c2)c1`?
SW480 rerep: 2%; D3 ag: 3; KB-3-1 tox: inactive; MCF10A rereplic: 8.2µM*; KB-V1 cytotox: inactive; DRD3 antagonist: 22

How did CCCN(CCC)CC(O)CN(c1cc([N+](=O)[O-])ccc1OC)S(=O)(=O)c1ccccc1 (centres undefined) do in these assays?
SW480 rerep: 12%; D3 ag: -1; KB-3-1 tox: inactive; MCF10A rereplic: -3%; KB-V1 cytotox: inconclusive; DRD3 antagonist: -65*

Results for Cc1ccc2nc(SCC(=O)N/N=C/c3ccco3)cc(C)c2c1 ?
SW480 rerep: 4%; D3 ag: 4; KB-3-1 tox: inactive; MCF10A rereplic: -3%; KB-V1 cytotox: inactive; DRD3 antagonist: 18

How did CCCCNC(=O)c1sc2nc(C)cc(COC)c2c1-n1cccc1 do in these assays?
SW480 rerep: -4%; D3 ag: 7; KB-3-1 tox: inactive; MCF10A rereplic: 0%; KB-V1 cytotox: 5.2µM*; DRD3 antagonist: 8

Results for Nc1ccncc1N ?
SW480 rerep: inconclusive; D3 ag: -20; KB-3-1 tox: 21µM*; MCF10A rereplic: inconclusive; KB-V1 cytotox: inconclusive; DRD3 antagonist: 0

How did CCCOc1ccc(CNC(=O)C2CCCN(c3nc4c(C)cc(C)cc4s3)C2)cc1 (centres undefined) do in these assays?
D3 ag: 3; KB-3-1 tox: inactive; KB-V1 cytotox: inactive

Results for CN1c2ccccc2C(O)=C(C(=S)Nc2ccccc2)S1(=O)=O ?
SW480 rerep: -10%; D3 ag: -1; KB-3-1 tox: inactive; MCF10A rereplic: 7%; KB-V1 cytotox: inactive; DRD3 antagonist: -86*

What do the screens show for `O=C(Cn1ccc(NC(=O)OCc2ccccc2)nc1=O)NCc1ccc2c(c1)OCO2`?
SW480 rerep: -16%; D3 ag: -18; KB-3-1 tox: inactive; MCF10A rereplic: 2%; KB-V1 cytotox: inactive; DRD3 antagonist: -25

Screens from PubChem.
